This is part of a sample that, as a whole, favours compounds with a hit. Of some 83,000 tested, about 20% had one in any assay.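 Negative percent growth values reflect cell death: -40 means 40% of the cells present at the start died, and -100 means all died.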 Values without a mark were called inactive. Calls of active or inactive are those of the source. The calls were made as follows: active = growth percent below 10; inactive = the rest.
How the values were obtained:
Test in all cases: NCI-60 one-dose screen, 48 h (100 = growth as untreated, 0 = no growth, -100 = all killed)
Conditions in all cases: 10 µM unless noted
[1] = test system: DU-145 prostate
[2] = test system: K-562 leukemia
[3] = test system: MALME-3M melanoma
[4] = test system: MDA-MB-231 breast
[5] = test system: RXF 393 renal
[6] = test system: SF-268 CNS
[7] = test system: SF-295 CNS
[8] = test system: UACC-257 melanoma
[9] = test system: M14 melanoma
[10] = test system: HCT-15 colon
[11] = test system: HT29 colon
[12] = test system: SNB-75 CNS
[13] = test system: SNB-19 CNS
[14] = test system: U251 CNS
[15] = test system: PC-3 prostate
[16] = test system: SK-MEL-5 melanoma
[17] = test system: UACC-62 melanoma
[18] = test system: LOX IMVI melanoma
[19] = test system: SK-MEL-28 melanoma

Structure (SMILES) | growth [1] | growth [2] | growth [3] | growth [4] | growth [5] | growth [6] | growth [7] | growth [8] | growth [9] | growth [10] | growth [11] | growth [12] [%] | growth [13] [%] | growth [14] | growth [15] | growth [16] | growth [17] | growth [18] | growth [19]
COc1ccc(-c2c3c(nc4n[nH]c(-c5ccc(Cl)cc5)c24)-c2ccccc2C(=O)C3=O)cc1 | 22.4% | 4.49% (active) | -32.4% (active) | -28% (active) | 14.1% | -38.8% (active) | 77.4% | 11% | -28.4% (active) | 21.6% | -11.8% (active) | 54.3 | 44.3 | -40.2% (active) | 7.97% (active) | 5.41% (active) | -33.7% (active) | -50.9% (active) | 30.4%
CC1=C(NCCN2CCCC2)C(=O)c2c(OCc3cccc(Cl)c3)cccc2C1=O | 89.9% | 30.8% | 53% | 62.8% | 73.8% | 72.8% | 56.9% | -42.4% (active) | -72.6% (active) | 57.1% | 26.1% | 75.1 | 99.4 | 61.7% | 69.9% | 67.1% | 93.7% | 36.1% | -8.01% (active)
CC/C=C\C[C@H](O)C/C=C1/C(=O)C=C[C@@H]1C/C=C\CCCC(=O)NC(C)C | 27.2% | 3.29% (active) | -4.08% (active) | 19.9% | -64.8% (active) | 35.4% | 6.21% (active) | -4.26% (active) | 7.13% (active) | -33.9% (active) | -29.6% (active) | 68 | 31.8 | 2.26% (active) | 16.4% | -69.8% (active) | -61% (active) | -46.9% (active) | 4.94% (active)
CC/C(Cc1ccccc1)=C(\c1ccc(OCCN2CCCC2)cc1)c1ccc(OC(C)=O)cc1 | 95.6% | 3.2% (active) | 94.7% | 99.6% | 65% | 76% | 99.6% | 93.9% | 75.1% | 60.5% | 24.4% | 57.8 | 105 | 57.2% | 79.5% | 69.6% | 43.9% | 48.2% | 21%
COc1ccc(-c2cc(=O)[nH]c3c(OC)c4ccccc4c(OC)c23)cc1 | 2.29% (active) | 8.05% (active) | 51.3% | 35.6% | 9.4% (active) | 34.8% | 8.09% (active) | 73.8% | 1.54% (active) | 26.3% | 2.07% (active) | 13.3 | 50.5 | 23.8% | 14.8% | 18.8% | 21.1% | 46.9% | 56.6%
CCOC(=O)CC(=O)c1c(C)cc(C)cc1C | 110% | 112% | 113% | 103% | 100% | 107% | 103% | 112% | 99.6% | 98.2% | 87.7% | 112 | 96.2 | 105% | 103% | 100% | 96.9% | 98.5% | 118%
CC1=C(NCCN2CCCC2)C(=O)c2c(OCc3ccc(F)c(Cl)c3)cccc2C1=O | 84.3% | 17% | 44.3% | 59.1% | 71.8% | 70.5% | 45.6% | -63.9% (active) | -73.7% (active) | 49.1% | 20.5% | 69.9 | 93 | 57.8% | 60.3% | 59% | 91.7% | 12.9% | -53.4% (active)
ClC1=C2NC=NC2n2c(nnc2-c2ccc(Cl)cc2)N1 (stereo not given) | 112% | 91.1% | 129% | 95.6% | 101% | 111% | 97.8% | 101% | 102% | 96.4% | 91.5% | 107 | 92.7 | 89.6% | 89.9% | 96.9% | 92.1% | 108% | 102%
O=C1c2ccccc2-c2nccc3cc(Cl)nc1c23 | 37.3% | -6.02% (active) | -65.6% (active) | 78.7% | -43.1% (active) | 24.6% | 53.2% | 58.6% | -63.4% (active) | 17.6% | 14.3% | 65.1 | 105 | 32.8% | 8.78% (active) | -89% (active) | 27.7% | -22.5% (active) | 55.8%
CCN(CC)CCC(=O)c1ccc(OC)c2ccccc12 | 116% | 43.9% | 104% | 110% | 81.8% | 110% | 99.6% | 89.4% | 90.1% | 107% | 109% | 89.1 | 87 | 95.4% | 102% | 107% | 90.6% | 86.8% | 122%
